BRCT inh green = BRCA1 BRCT-phosphoprotein interaction inhibition. P38398. BRCA1 BRCT-phosphopeptide binding, green fluorescence polarization. Potency, µM (doses to about 76.9 µM), for inactives: top-dose activity change, negative = inhibition, most hits filed as inhibitors. 75,000 tested, 0.05% active;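 further: potency means the concentration at half of the fitted maximal effect; plate controls were peptide without protein for full effect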
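Compounds were incubated for 12 min at room temperature with a complex of 100 nM fluorescein-tagged pBACH1 decapeptide and 250 nM His-tagged BRCT protein. Buffer was phosphate pH 7.3 with EDTA, DTT and Tween 20. Disruption of binding lowers the polarization signal.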
DNA Pol III inh = DNA polymerase III holoenzyme inhibition; Potency, µM (titrated, usually from 57.1 µM), inactives show at the top dose activity change, negative = inhibition; reconstituted DNA polymerase III holoenzyme replication, biochemical; 71,000 tested, 0.25% active; AID 603; further: potency means the concentration at half of the fitted maximal effect; on the % scale 0 is the no-effect control and ±100 the full control effect
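Reconstituted *E. coli* holoenzyme (0.35 nM Pol III, 1 nM beta, 154 nM SSB, 2 nM primase) was preincubated with compound for 15 min at RT. Synthesis on 1.4 nM ssM13Gori ran 35 min, then was stopped with PicoGreen/EDTA and read as dsDNA fluorescence.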
TsaE inh = inhibitors of E. coli YjeE (TsaE); Potency, µM; 71,000 tested, 0.05% active; P0AF67; AID 605; purified YjeE enzyme, qHTS inhibition assay
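Fluorescence polarization of a BODIPY Texas Red–ADP probe (2 uM) bound to purified YjeE (10 uM) was read after 15 min room-temperature incubation with compounds. Loss of polarization marks inhibitors; ADP serves as titrated control.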
GBA mod = alters purified human glucocerebrosidase activity; AID 360; Potency, µM; purified enzyme, resorufin glucoside fluorescence (screen aimed at inhibitors), 20 min; 48,000 tested, 1.1% active; P04062; in the data active means potency below about 15 µM; inconclusive means mostly about 16 µM to 33 µM;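 further: potency means the concentration at half of the fitted maximal effect; the screen sought inhibitors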
Target sequence (P04062 whole entry, looked up): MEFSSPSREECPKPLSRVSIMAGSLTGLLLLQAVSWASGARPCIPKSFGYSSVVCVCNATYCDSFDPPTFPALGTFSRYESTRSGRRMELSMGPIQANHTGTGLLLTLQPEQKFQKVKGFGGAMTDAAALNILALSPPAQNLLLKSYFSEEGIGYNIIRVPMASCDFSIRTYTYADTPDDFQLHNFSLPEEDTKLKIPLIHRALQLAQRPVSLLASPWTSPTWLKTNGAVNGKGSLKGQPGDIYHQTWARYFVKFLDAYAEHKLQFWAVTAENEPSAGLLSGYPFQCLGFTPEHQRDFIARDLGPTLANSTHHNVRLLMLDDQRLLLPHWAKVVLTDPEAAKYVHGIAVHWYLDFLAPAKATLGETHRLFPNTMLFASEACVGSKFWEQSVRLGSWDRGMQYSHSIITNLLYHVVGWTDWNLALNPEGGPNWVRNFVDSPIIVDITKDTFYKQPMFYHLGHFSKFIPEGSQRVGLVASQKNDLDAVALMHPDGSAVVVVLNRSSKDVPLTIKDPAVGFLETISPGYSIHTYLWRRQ
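Normal human glucocerebrosidase (0.2 nM final) was assayed with resorufin β-D-glucopyranoside (30 uM final) in 50mM citric acid/KH2PO4, 10mM sodium taurocholate, 0.01% tween-20, pH 5.9. Compounds were titrated; fluorescence (Ex 548, Em 600) read after 20 min at RT.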
Hsp90 Hop PPI = changes Hsp90-Hop TPR2A binding signal, up or down; AlphaScreen TPR2A-His6 binding biotin-Hsp90 C-terminal peptide; Potency, µM (top dose mostly 57 µM), without a hit: at the highest dose activity change, negative = inhibition; 71,000 tested, 0.44% active; active means well fitted curve in either direction with a large enough effect; inconclusive means small, poorly fitted or top-dose-only effect, or another doubt; further: potency means the concentration at half of the fitted maximal effect; on the % scale 0 is the no-effect control and ±100 the full control effect
BRCT inh red = disrupts BRCA1 BRCT binding to phosphoprotein, red fluorophore readout | Potency, µM (doses to about 76.9 µM), inactives show at the top dose activity change, negative = inhibition, hits mostly inhibitors | BRCT-phosphopeptide binding, red fluorescence polarization | P38398 | AID 892 | 75,000 tested, 0.03% active; further: on the % scale 0 is the no-effect control and ±100 the full control effect
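Fluorescence polarization: 100 nM His-tagged BRCA1 BRCT with 100 nM TAMRA-labelled phospho-BACH1 decapeptide, phosphate buffer pH 7.3 with 150 mM NaCl, DTT, 0.01% Tween 20; 12 min RT. Binding inhibition seen as FP decrease.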
The depositor's hits bear a star; i = inactive; ? = inconclusive; . = no result shown; [ ] = remark or other dose. In the library only some 1.2% were active in any assay of this set; here they are far more common. Unless noted, the call rests on the fitted dose curve; in most records, active means well fitted curve in the direction sought with a large enough effect; inconclusive means small, poorly fitted or top-dose-only effect, or another doubt; inactive means no such curve, though single readings can be large; an effect the other way counts as inactive or inconclusive.

SMILES | BRCT inh green | DNA Pol III inh | TsaE inh | GBA mod | Hsp90 Hop PPI | BRCT inh red
COc1ncc2nc(CCc3ccccc3)c(=O)n(-c3ccccc3)c2n1 | -0.5% | 2.1% | i | . | 0.6% | -0.2%
O=c1c(O)c(-c2ccc(O)c(O)c2)oc2cc(O)ccc12 | -1.1% | 0.794µM* | i | . | 5.2% | -1.6%
CC(C)Oc1ccc(NC(=O)c2ccncc2)cc1 | -1.8% | -1.7% | i | 7.88* | -4.6% | -1.6%
Nc1nc2c([nH]c(=S)n2C2OC(CO)C(O)C2O)c(=O)[nH]1 (stereo unspecified) | 1.1% | . | . | . | . | 0.9%
CC(=O)OC[C@@H]1O[C@@H](O/N=C2/C[C@@H](O)[C@@H](O)[C@@H]3[C@@H]4C(=O)N(Cc5ccc6c(c5)OCO6)C(=O)[C@H]4CC[C@@H]23)[C@H](OC(C)=O)[C@H](OC(C)=O)[C@@H]1OC(C)=O | -1.8%[15.4 µM] | . | . | . | . | -1.1%[15.4 µM]
CC1(C)C[C@@H]2C(=O)CCC3O[C@@]3(C)CCC21 (stereo partly specified) | -1.6% | . | . | . | . | -0.7%
Cc1ncc2c(c1O)COP(=O)(O)OC2 | -3.4% | -0.7% | i | . | -4.1% | 1.6%
O=Cc1ccc(OC2C=CC(C#Cc3ccccc3)OC2CO)cc1 (stereo unspecified) | 2.2%[15.4 µM] | . | . | . | . | 0.7%[15.4 µM]
O=C(O)/C=C/c1ccc(O)c(O)c1 | 2.2% | . | . | . | . | -2.2%
O[C@@H]1CC[C@H]2Cc3ccccc3N=C21 | . | -8.9% | i | . | -4.5% | .
Cc1ccc2oc(-c3cccc(NC(=O)C4CCCO4)c3)nc2c1 (stereo unspecified) | -0.2% | 0.3% | i | >76.9 | 1.2% | -2.1%
c1ccc(-c2nc3ccccc3nc2N2CCOCC2)cc1 | -0.7% | -1.2% | i | >76.9 | 15.2% | -0.7%
CCN(C(=O)CCc1nc(-c2ccccc2F)no1)c1cc(OC)ccc1OC | 0.1% | 1.6% | i | 15.2* | 4.4% | -1.9%
Oc1ccc(-c2nc3ccccn3c2NCc2ccc3c(c2)OCO3)cc1 | -1.3% | 1.9% | i | 0.886* | -29.6% | 1.4%
CC(C)C(C)(C#N)NC(=O)CSc1nc2scc(-c3ccco3)c2c(=O)n1-c1ccccc1 (stereo unspecified) | 3.5% | 4.4% | i | 15.1* | -1.9% | 0.9%
CCc1ccc(CCC(=O)Nc2nnc(CC)s2)o1 | -1.9% | -2.1% | i | 11.5* | -7.4% | 0.3%
Cc1cc(=O)n2[nH]c(C)c(-c3ccc(Cl)cc3)c2n1 | -2.5% | 20µM* | i | . | 22.3% | -1.4%
OC[C@@H]1O[C@@H](n2cnc3c(NCCc4ccccc4)ncnc32)[C@@H](O)[C@H]1O | . | -4.9% | i | . | -8.3% | .
Cc1cc(N2CCOCC2)nc2ccc(NC(=O)CCC(=O)N3CCCC(C)C3)cc12 (stereo unspecified) | -0.2% | -7.7% | i | 1.18* | -4.2% | 0.6%
c1ccc(-c2oc3ncnc(NCCN4CCOCC4)c3c2-c2ccccc2)cc1 | 3.0% | -1.0% | i | 13.3* | -13.3% | 1.8%
O=c1oc2c(CN3CCCCCC3)c(O)ccc2cc1-c1nc2ccccc2[nH]1 | 31.6µM* | 93.8% | i | >76.9 | 5.4% | 2.0%
S=C([S-])NCCNC(=S)[S-].[Zn+2] | 0.3% | 0.398µM* | i | . | 15.8µM* | -26.2%
Cc1cccc(-c2noc(CCc3ccccc3)n2)c1 | -2.0% | -3.1% | i | . | 31.6µM* | -0.8%
Cc1cccc(-c2noc(Cc3ccccc3)n2)c1 | -1.6% | . | . | . | . | 1.3%
CC(=O)[C@]1(O)CC[C@@H]2[C@H]3C[C@@H](C)C4=CC(=O)CC[C@@]4(C)[C@H]3[C@@H](O)C[C@]21C | -1.4%[15.4 µM] | -10.1%[11.4 µM] | i | . | -1.3%[11 µM] | -0.6%[15.4 µM]
SMILES | BRCT inh green | DNA Pol III inh | TsaE inh | GBA mod | Hsp90 Hop PPI | BRCT inh red
Nc1cc2c(nc3c4ccccc4c(N)cc3[n+]2-c2cccc3ccccc23)c2ccccc12 (tested in a mixture with another compound) | -1.4%[15.4 µM] | -4.5%[11.4 µM] | ? | . | 2.51µM* | 2.0%[15.4 µM]
COc1ccc(COC(=O)N/N=C2/C[C@@H](O)[C@@H](O)[C@@H]3[C@@H]4C(=O)N(C(C)(C)C)C(=O)[C@H]4CC[C@H]23)cc1 | -2.3%[15.4 µM] | . | . | . | . | -0.6%[15.4 µM]
COc1cccc(C(=O)Nc2ccc(S(=O)(=O)NCc3ccco3)cc2)c1 | -2.4% | -5.7% | i | >76.9 | -2.3% | -2.2%
CCN1CCN(c2cc(C)c3cc(NC(=O)c4ccc5c(c4)OCO5)ccc3n2)CC1 | -1.7% | -6.6% | i | . | -8.2% | 1.3%
COc1cccc(C(=O)Nc2ccc3nc(N4CCOCC4)cc(C)c3c2)c1 | -4.3% | 1.7% | i | . | 0.2% | -2.1%
Cc1ccnc(N2CCC(C(=O)Nc3nnc(C)s3)CC2)n1 | -2.9% | -2.7% | i | 11.7* | -2.8% | 0.8%
C#C[C@]1(O)CC[C@H]2[C@H]3CCC4=Cc5oncc5C[C@]4(C)[C@@H]3CC[C@]21C | -2.2% | -2.9% | i | . | -2.6% | -0.9%
CN1CCN(S(=O)(=O)c2ccc(N(C)Cc3cccs3)nc2)CC1 | 0.4% | -2.6% | i | 4.48* | -5.4% | 1.1%
COc1ccc(OCC2Cc3c(-c4ccccc4)nc4c(c3CO2)CN(CCOc2ccccc2)CC4)cc1 (stereo unspecified) | -0.4%[15.4 µM] | . | . | . | . | 0.7%[15.4 µM]
Cn1c(=O)c(CCc2ccccc2)nc2cnc(N3CCNCC3)nc21 | -0.7% | -1.6% | i | . | -9.9% | -3.2%
CCNc1ncc2nc(-c3ccc(F)cc3)c(=O)n(CCc3ccccc3)c2n1 | 3.3% | -21.3% | i | . | -7.4% | -3.6%
O=C(c1cc(C(F)(F)F)cc(C(F)(F)F)c1)N1CCC2(CCCN(Cc3nccs3)C2)CC1 | 0.4% | 6.3% | i | . | -4.0% | -1.3%
N.N.N.N.N.N.N.N.N.N.N.N.N.N.O.O.[Ru].[Ru].[Ru] | 3.5% | 31.6µM* | 79.4µM* | . | 15.8µM* | 0.4%
COC(=O)c1cn(CCOc2ccccc2)c2ccccc12 | -4.4% | 3.2% | i | . | 25.1µM* | -1.6%
COc1ccc(OC)c(NC(=O)c2cc(S(=O)(=O)NCc3ccco3)ccc2F)c1 | 0.0% | -3.5% | i | 5.32* | -12.3% | -0.9%
O=C(/C=C/c1c(C(=O)O)[nH]c2cc(Cl)cc(Cl)c12)Nc1ccccc1 | 0.0% | . | . | . | . | 0.3%
O=C(O)c1cn[nH]c1-n1cnnn1 | -2.4% | -4.1% | i | >76.9 | 25.1µM* | -3.4%
Cc1cc(-c2ccc(N=Nc3cc(S(=O)(=O)O)c4ccccc4c3N)c(C)c2)ccc1N=Nc1cc(S(=O)(=O)O)c2ccccc2c1N | -7.6% | ? | i | . | 1.26µM* | -9.5%
CC(=O)Nc1ccc(S(=O)(=O)N2CCN(c3cc(C)nc4ccccc34)CC2)cc1 | 5.3% | -3.3% | i | 10.7* | -1.4% | -3.5%
COc1cccc(N2CCN(Cc3nc(N)nc(N4CCCc5ccccc54)n3)CC2)c1 | 1.2% | 1.2% | i | 10.9* | -11.5% | 2.3%
N#Cc1nc(-c2cccs2)oc1N1CCN(c2ccccc2)CC1 | 1.4% | 0.3% | i | 8.29* | ? | -1.4%

Screening data deposited in PubChem by National Center for Advancing Translational Sciences (NCATS).
